Among the data in PubChem BioAssay (NCI) are growth values, retold here.

About 83,000 compounds went through this panel and 20% of them were active in at least one assay; those are over-represented in the sample as a whole.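 Assay: single dose, 48 h. Readout: percent growth (0 = no net growth; negative = cell death). Active: <10.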 A number with no mark means an inactive call. Active and inactive are the calls of the source.

In this test the test system is SN12C renal. Kind of test: NCI-60 one-dose screen, 48 h (100 = growth as untreated, 0 = no growth, -100 = all killed). The following applies: 10 µM unless noted.
For `COc1ccc(-c2cc(-c3cc(OC)ccc3OC)nc(SCC(=O)c3ccccc3)c2C#N)cc1`, the growth is 93.7%.

Turning to `Cc1ccc(Cl)c(NS(=O)(=O)c2ccc(-c3cnc(C4CC4)o3)cc2)c1`, the growth was 60.7%.

As for `COc1cccc(-c2nn(-c3ccccc3)cc2-c2ccnc(NCCNC(=O)c3ccccc3)c2)c1`, the growth was 71.4%.

Turning to `Cc1cc(N2CCCC2)nc(NCc2cc(Nc3ccnc4cc(Cl)ccc34)ccc2F)n1`, the growth was -58.8% (active).

Consider `COc1cccc(-c2nn(-c3ccccc3)cc2-c2ccnc(NCCNC(=O)Nc3ccccc3)c2)c1`, for which the growth is 54%.

Consider `CC(C)CCC[C@@H](C)[C@H]1CC[C@H]2[C@@H](Nc3ccc(O)cc3)CCC[C@]12C`, for which the growth was 108%.

For the compound `COc1cc(-c2nn(-c3ccccc3)cc2-c2ccnc(NCCNS(=O)(=O)c3ccc(Cl)cc3)n2)ccc1Cl`, the growth is 26.8%.

Regarding `CCCCn1c(=O)c2c(nc3n2CCCN3CCc2ccc(OCC(=O)NCCN(CC)CC)cc2)n(CCCC)c1=O`, the growth is 64.6%.

With `COC(=O)CCC1=C(C)C2=NC1=CC1=NC(=CC3=NC(=Cc4[nH]c(/c(=C(/C)O)c4C)=C2)C(C(C)=O)=C3C)C(C)=C1CCC(=O)OC`, the growth was 97.8%.

On to `N[C@@H](CCCCNCC(=O)O)C(=O)O`, for which the growth was 101%.

Consider `O=C(c1ccc(Nc2nccc(NCCCCNc3ccnc4cc(Cl)ccc34)n2)cc1)N1CCCCC1`, for which the growth is 67.4%.

Turning to `Cc1ccc(NCCN(C)C)c2c(=O)c3ccccc3sc12`, the growth is 25.1%.

For the compound `Cc1cc(NCCCCNc2ccnc3cc(Cl)ccc23)nc(Nc2ccc(C(=O)N3CCCC3)cc2)n1`, the growth was 70.4%.

As for `CC(C)(C)n1cc(-c2ccnc(NCCCNS(=O)(=O)c3ccccc3)c2)c(-c2ccccc2)n1`, the growth was 78.2%.

For the compound `Fc1ccc(CNc2c3ccccc3nc3ccccc23)cc1F`, the growth is 29.7%.

As for `c1c[nH]c(CNC2CCCCC2)c1`, the growth was 107%.

Turning to `COc1cccc(-c2nn(-c3ccccc3)cc2-c2ccnc(NCCNC(=O)Nc3cccc(C(F)(F)F)c3)c2)c1`, the growth is 28.4%.

As to `O=C(NCCCNc1cc(-c2cn(-c3ccccc3)nc2-c2cccc(O)c2)ccn1)c1ccc(F)cc1`, the growth was 55%.

In the case of `Cc1cc(NCc2cc(Nc3ccnc4cc(Cl)ccc34)ccc2F)nc(Cl)n1`, the growth is 37.2%.

For `NC(=O)c1ccc[n+](Cc2ccc(Cl)cc2Cl)c1`, the growth was 101%.

`Cc1cc(Cl)nc(NCc2cc(Nc3ccnc4cc(Cl)ccc34)ccc2F)n1`: the growth was 52.8%.

Take `COc1ccc(-c2ccc3c(c2)sc2nc(-c4ccc(F)cc4)cn23)cc1`: the growth was 87.9%.

Turning to `O=C(NCCCNc1cc(-c2cn(-c3ccccc3)nc2-c2cccc(O)c2)ccn1)c1ccccc1`, the growth was 61.1%.

Take `FC(F)(F)c1cc(Nc2ccc3cc(OCCCN4CCOCC4)ccc3n2)ccc1Cl`: the growth was 49.4%.

Regarding `COC(=O)[C@]12CC[C@@H](C)[C@H](C)[C@@H]1C1=CC[C@@H]3[C@@]4(C)C(C=O)=C[C@@](C)(COC(C)=O)C4=CC[C@@]3(C)[C@]1(C)CC2`, the growth is 9.9% (active).
